Tb PGK inh: blocks T. brucei phosphoglycerate kinase; PGK/GAPDH coupled, Kinase-Glo luminescence, 60 min; AID 602233; P07378; 380,000 tested, 0.043% active; Potency, µM (titrated, usually from 57.5 µM), inactives show at the highest dose activity change, negative = inhibition, most hits filed as inhibitors; also: potency is read from the fitted curve at half-maximal effect; nearly all actives have a fitted effect of over 60% in size
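Recombinant glycosomal PGK reaction used 1,3-bisphosphoglycerate generated in-well by GAPDH (100nM final) in 100mM TEA pH 7.6, 5mM MgCl2, 0.01% Tween-20. After 60 minutes at room temperature, ATP was read by Kinase-Glo Plus luminescence end-point.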
Tb PFK inh: inhibitors of T. brucei phosphofructokinase; O15648; T. brucei PFK, ADP-Glo luminescence; Potency, µM (top dose mostly 57.5 µM), inactives show at the top dose activity, negative = inhibition, usual class: inhibitors; 330,000 tested, 0.17% active; AID 485367;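 also: potency is read from the fitted curve at half-maximal effect; 0% = uninhibited 1x PFK enzyme wells and -100% = no-enzyme wells; nearly all actives have a fitted effect of over 60% in size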
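PFK 1.25 nM, F6P 0.5 mM, ATP 0.1 mM, 0.1 M TEA pH 8.0, 5 mM MgCl2, 0.01% Tween20, 0.1% BSA; 45 min RT. ADP-Glo readout. qHTS titration up to 57 uM; curves fitted, compounds curve-classed.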
PI5P4K alpha inh: inhibitors of human PI5P4K alpha; 330,000 tested, 1.2% active; PI5P4Kalpha enzyme, ADP-Glo luminescence, 60 min; active compounds read low; P48426; max response, %; active = max response of -50% or lower; inconclusive = between -30% and -50%; inactive = -30% or higher; also: value at the top dose of about 77 µM
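qHTS, 1536-well: enzyme/substrate mix, compound by pin tool, 5 microM ATP final; RT 60 min; ADP-Glo reagents 1 (45 min) then 2 (30 min); luminescence.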
Pin1 inhibitor: inhibitors of human Pin1. Pin1 FP peptide displacement, HiFluor488, 10 min. Potency, µM (titrated, usually from 115 µM), inactives show at the top dose activity, negative = inhibition, usual class: inhibitors. 390,000 tested, 0.009% active. Q13526. AID 504891; active = well fitted inhibition curve with a large enough effect in the polarisation, with a control signal flat, not every such curve was filed as active; inconclusive = small, poorly fitted or top-dose-only effect, or effect the other way, or a change in a side signal; inactive = no such curve, though single readings can be large or run the other way; the % refers to the polarisation; also: potency is read from the fitted curve at half-maximal effect
Target sequence (Q13526 whole entry, looked up): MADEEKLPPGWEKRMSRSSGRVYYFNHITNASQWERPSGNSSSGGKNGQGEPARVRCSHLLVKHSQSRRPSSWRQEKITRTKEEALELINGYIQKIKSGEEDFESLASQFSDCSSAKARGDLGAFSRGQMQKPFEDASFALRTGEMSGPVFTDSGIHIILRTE
PI4K2A inh: blocks human PI4K2A kinase activity. Q9BTU6. purified PI4K2A, ADP-Glo luminescence, 1 h; active compounds read low. activity change, negative = inhibition, % at 76.9 µM. 420,000 tested, 0.13% active. AID 1346378; in the data active = activity change below about -50%; inconclusive = mostly about -30% to -49%;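 also: -100% = wells without enzyme as full effect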
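In this quantitative HTS, ADP production by PI4K2A was quantified luminescently after 1 h at ambient temperature; 100 microM adenosine served as plate-quality control.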
Starred values were filed as active, the others as inactive; i = inactive; ? = inconclusive; . = no result given; [ ] = another dose, or the depositor's remark. Shown is part of a subset that was picked to be rich in hits. Unless noted, calls follow the shape of the dose curve; as a rule, active = well fitted curve in the direction sought with a large enough effect; inconclusive = small, poorly fitted or top-dose-only effect, or another doubt; inactive = no such curve, though single readings can be large; an effect the other way counts as inactive or inconclusive. Unless noted, % is scaled to controls: 0 for no effect and ±100 for the full control effect.

SMILES	Tb PGK inh	Tb PFK inh	PI5P4K alpha inh	Pin1 inhibitor	PI4K2A inh
O=C(/C=C/c1ccccc1)Nc1cc(NC(=O)/C=C/c2ccccc2)cc(C(=O)O)c1	-8%	1%	-56*	?	-4
S=c1[nH]c2ccc(Cl)cc2[nH]1	-7%	-13%	?	-12%	3
CCOC(=O)c1cccc(NC(=O)CN(C)S(=O)(=O)c2cc(OC)ccc2OC)c1	.	.	.	.	-10
O=C1C2CC=CCC2C(=O)N1Cc1ccccc1 (stereo not drawn)	-4%	1%	.	-1%	1
COc1ccc(OC)c(N/C=C/C(=O)c2ccccc2)c1	?	-13%	-17	20%	-52*
O=C(O)c1cc(Cl)c2c(c1)[C@@H]1C=CC[C@@H]1[C@H](c1ccc(S(=O)(=O)N3CCOCC3)cc1)N2	-10%	-21%	-53*	.	-12
O=C(N/N=C/c1ccc(F)cc1)c1cc(-c2ccco2)nc2ccccc12	?	-5%	-111*	.	?
Cc1ccnc(SCC(=O)Nc2oc(-c3ccccc3)c(-c3ccccc3)c2C#N)n1	1%	-2%	6	20%	-3
COc1cccc(C(=O)NNC(=O)c2ccc(NS(=O)(=O)c3cccs3)cc2)c1OC	-4%	6%	-3	-8%	0
Cc1ccc(NC(=O)CN2C(=O)S/C(=C\c3ccc(-c4cccc(C(=O)O)c4C)o3)C2=O)cc1	.	3%	.	.	.
Cc1cc(NC(=O)CN2CCCCCCC2)no1	-6%	0%	.	-4%	-2
COc1cc(OC)nc(O[C@H](C(=O)O)C(OC)(c2ccccc2)c2ccccc2)n1	.	.	.	.	1
CCCSc1nnc(NC(=O)CSc2nc3[nH]c(=O)cc(O)c3s2)s1	-5%	5%	-72*	?	0
Cn1cccc1CC(=O)N/N=C/C=C/c1ccco1	-8%	?	-55*	?	?
C=CCN1c2ccccc2[C@]23C[C@@H](C(=O)OC)N(C(=O)c4cccs4)C2=NC(C(=O)OC)=C(C(=O)OC)[C@H]13	-1%	-3%	-52*	?	0
O=c1c2ccccc2n(Cc2ccco2)n1[C@@H](Cc1ccccc1)Cn1cc(-c2ccc(-c3ccccc3)cc2)nn1	.	.	.	.	-22
COc1cc(Cl)c(C)cc1NC(=O)C(OC(=O)CNC(=O)c1ccccc1)c1ccccc1 (stereo not drawn)	.	.	.	20%	.
COC(=O)c1cc(-c2cccc(OC(F)(F)F)c2)c(=O)n2c1CCC2	.	.	.	.	-3
CCC(CN)=C(c1ccccc1)c1ccccc1	.	.	.	.	-1
Cn1c(=O)[nH]c(Nc2ccccc2)c([N+](=O)[O-])c1=O	-6%	-1%	-58*	-3%	-8
CCOC(=O)C1=C(C)N(CCCCCC(=O)O)C(=O)NC1c1ccc(Cl)cc1 (stereo not drawn)	-3%	-2%	-7	2%	1
COC(=O)C1=C(C)NC(C)=C(C(=O)OC)C1c1ccccc1[N+](=O)[O-]	-2%	13%	-58*	12%	3
Cc1ccc(OCC(=O)N/N=C/C=C/c2ccco2)cc1	-6%	0%	-64*	?	-20
CC(=O)c1ccc(-c2cnc3c(NC=O)cc(-c4ccc(C(=O)NC5CC5)cc4)cn23)cc1	.	.	-68*	.	-2
Nc1ccc(Oc2ncccn2)cc1	.	-4%	-22	-10%	-54*
SMILES	Tb PGK inh	Tb PFK inh	PI5P4K alpha inh	Pin1 inhibitor	PI4K2A inh
Clc1ccc2c(N/N=C/c3cccc(Br)c3)ccnc2c1	6%	0%	-69*	0%	-2
COc1c(-c2ccc(O)c(O)c2)oc2cc(O)cc(O)c2c1=O	?	?	?	0%	-2
O=S1(=O)N=C(Oc2ccccc2Cl)c2ccccc21	.	.	.	-5%[163 µM]	.
Cc1c[nH]c2cccc(-c3cc4ccccc4o3)c12	.	.	.	.	-7
Cc1cccc(N(C)C(=S)Oc2ccc3c(c2)C2CCC3C2)c1 (stereo not drawn)	.	.	.	.	-3
Cc1ccc(NC(=O)CN2C(=O)S/C(=C/c3ccc(-c4cccc(C(=O)O)c4)o3)C2=O)cc1	10µM*	?	?	?	-2
Cc1ccc2ccc(Cl)cc2n1	.	.	.	.	-3

Compound activity from PubChem BioAssay.
